Results from the supplement of paper PMC6555819.

What was measured:
Test in all cases: PBM binding z-score (relative to random genomic background probes); higher = stronger binding; sequences stand for … in GC…GCGATTGACAGCGTAGAATGAAGG
[1] = test system: PPARg:RXRa DBDmut IVT, anti-RXR (DBD mutation: RXRa K156A/R161A, NR concentration 270 nM, RXRa partner concentration 90 nM)
Outline: (§1)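 The probes on custom Agilent 4×180K protein-binding microarrays were double-stranded, with 34-nt variable regions bearing direct-repeat seeds, single-nucleotide variants, half-site ablations and random human genomic background sequences. Incubation lasted 1 h with ligand-free nuclear receptor dimers in PBS pH 7.4, 2% milk, 0.02% Triton X-100, 1 mM DTT, 0.2 mg/mL BSA and 0.4 mg/ml salmon testes DNA. Antibodies against each partner (one per run) detected bound dimers, and fluorescence scans were regression-normalized. Binding z-scores take the random background probes as reference.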

[2] = test system: PPARg:RXRa IVT, anti-PPARg (NR concentration 270 nM, RXRa partner concentration 90 nM)
Outline: as §1

[3] = test system: PPARg DBDmut:RXRa IVT, anti-PPARg (DBD mutation: PPARg1 K132A/R137A, NR concentration 270 nM, RXRa partner concentration 90 nM)
Outline: as §1

[4] = test system: PPARg DBDmut IVT, anti-PPARg (DBD mutation: PPARg1 K132A/R137A, NR concentration 270 nM)
Outline: as §1

[5] = test system: PPARg homodimer (NR concentration 180 nM)
Outline: as §1

[6] = test system: PXR:RXRa (NR concentration 270 nM, RXRa partner concentration 90 nM)
Outline: as §1

[7] = test system: PXR homodimer (NR concentration 270 nM)
Outline: as §1

[8] = test system: RARa:RXR (NR concentration 270 nM, RXRa partner concentration 90 nM)
Outline: as §1

[9] = test system: RARa homodimer (NR concentration 270 nM)
Outline: as §1

[10] = test system: RARb:RXRa (NR concentration 270 nM, RXRa partner concentration 90 nM)
Outline: as §1

Sequence | PBM binding z-score [1] | PBM binding z-score [2] | PBM binding z-score [3] | PBM binding z-score [4] | PBM binding z-score [5] | PBM binding z-score [6] | PBM binding z-score [7] | PBM binding z-score [8] | PBM binding z-score [9] | PBM binding z-score [10]
GCGACTGGGGCATCAGCAGGTTACCATTACTTAA | 3.98 | 3.38 | -0.628 | -0.712 | 0.00295 | -0.132 | -0.395 | 0.221 | -0.0866 | 0.832
CCGACAGGGGCATAAGGTTACCATAAGCCAGCCC | -0.166 | 0.15 | -1.21 | -1.04 | 0.637 | 0.688 | -0.195 | 1.93 | -0.124 | 2.11
CTCAAAAGGTCGTGCTCAGGTGAGTATACCAAAC | 1.02 | 2.03 | 0.582 | 0.851 | 1.51 | 3.24 | 0.288 | 4.2 | 0.127 | 4.03
AGAATGATGTTATACGTAGATCAGGGAAGAAAGT | -0.521 | -0.0838 | 1.57 | 1.74 | -0.218 | -0.0656 | 0.403 | -0.276 | -0.0154 | -0.18
TCTATTAGATGAAGGGCAACCGACGAGTCCGTTT | 2.54 | 0.861 | 0.95 | 0.278 | 0.308 | 0.796 | 1.11 | 0.642 | 0.636 | 1.47
TCTCGGAGGACACGAAGGTCAGAACTTTCCAGAG | 1.69 | 0.656 | 0.251 | -1.14 | 1.13 | 1.84 | 1.09 | 1.81 | 0.264 | 3.08
CCGACTGGGGCAGAGAGGTTACCATACCATCCGG | 2.02 | 1.91 | -0.515 | -1.59 | 0.15 | 0.359 | -0.131 | 0.845 | 0.129 | 1.24
TCTCGGAGGACACGAAGGACAGAGCTTTCCAGAG | 1.14 | 0.0636 | -0.366 | -1.09 | -0.347 | -0.352 | -0.367 | 0.0176 | -1.01 | 1.54
ACTAATAGTTGAGACGAGGGCAACCGATAGGTTG | -0.206 | 0.29 | -0.296 | 0.434 | -0.0381 | 2.33 | 0.121 | 1.08 | -0.0731 | 1.34
ATATGTAGGTTAGCTAGGGTCATTCAGACTAGGC | 6.58 | 6.18 | 2.95 | 1.89 | 3.4 | 5.64 | 2.1 | 4.85 | 1.52 | 2.71
TCTATTAGTTGATTAGGCCAACCGAAACAGCGGA | 2.31 | 0.958 | 0.847 | 0.784 | 1.2 | 0.477 | 0.547 | 0.834 | 1.24 | 0.707
TCGAGTAGGTTAGGGGCTTTCAGAATGGCGTCGA | 2.03 | 1.11 | -0.958 | -0.419 | 0.523 | -0.179 | -0.00687 | -0.485 | 0.102 | 0.395
TAGCCTAGGTCATTCCGGGGCCAGTATAGAAAGC | 1.04 | 2.62 | -0.235 | 0.258 | 0.924 | 2.65 | -0.216 | 3.02 | -0.809 | 3.74
TCAAATAGGTAAATGCTAGGTGAAAGTCCGATCT | 3.54 | 2.47 | 0.483 | 0.699 | 0.99 | 0.653 | 0.443 | 1.16 | 1.43 | 0.7
AAATGTAGGTTATCGGGTCATTCAGTTTGCGCAT | 8.08 | 7.95 | 2.76 | 1.48 | 3 | 3.87 | 7.01 | 3.72 | 1.36 | 2.68
CGCGAAAGGTCGTGCTCAGGTGAGTATACCAAAC | 0.794 | 1.92 | 0.376 | -0.142 | 2.14 | 3.61 | 0.0719 | 4.63 | 0.019 | 4.18
GCGACTGGGGCATCAGCAAGTTACCATAACTTAA | 3.88 | 2.87 | -1.33 | -0.593 | -0.528 | -0.359 | -0.789 | -0.454 | -0.707 | 0.453
CGTCAAAGTTCAACTAAGGTAACGAAAAGCACGC | 0.421 | 2.48 | 0.738 | 0.747 | 4.18 | 5.19 | 4.69 | 4.25 | 2.25 | 5.13
ACAGACAGGTTAGTGAAGGTAACTCAGCTGGACG | 0.174 | 0.407 | 0.284 | 0.465 | 0.573 | -0.0921 | -0.25 | 0.306 | 0.0654 | 0.755
CCGACCGGGGCAGAAAGGTTACCATACCATCCGG | -0.478 | -0.0375 | -0.85 | -1.32 | 0.496 | 1.16 | -0.029 | 1.83 | -0.144 | 2.06
TCTGCTAGGTCGGTTGGTCAGCTAACGAGCTGCC | 0.68 | 0.822 | -0.109 | -0.00426 | -1.51 | -0.617 | -0.886 | -0.528 | -1.53 | 0.845
TCTTGTAGATAAGCAGGTTAAGAAAGCTGGCCAA | 1.32 | 0.184 | 0.000724 | -0.186 | 0.0505 | 0.206 | -0.278 | 0.402 | 0.154 | 0.0488
CCGAGTAGATTATGGGGCATTCAGGCAACGGTGA | 0.855 | 1 | -0.628 | -0.679 | 0.156 | -0.457 | 0.0578 | -0.525 | -0.197 | 0.0647
TGTCAAAGTTTAAAGGTAACGTAAGTATCCACAC | -0.319 | 2.73 | 0.942 | 1.54 | 0.899 | 1.7 | 0.39 | 2.12 | 0.576 | 2.46
